# Measurements published in PubChem BioAssay AID588852 (The Scripps Research Institute Molecular Screening Center, 2011).
# Among all 360,000 compounds or so, about 4,600 (1.3%) were called active. The list comes from a sample in which actives are over-represented; it also holds similar structures and randomly drawn compounds. Unmarked numbers belong to inactive results.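 Rule for the calls: active = percent inhibition above its own plate's cutoff, namely the mean of that plate's compound wells plus 3 SD; inactive = the rest.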 Peptide text beside a SMILES is read from it. * marks the point of attachment. Bz = O=C(c1ccccc1)*
# Target: Muscarinic acetylcholine receptor M1 (Homo sapiens) (UniProt P11229)
# Sequence (P11229 whole entry, looked up): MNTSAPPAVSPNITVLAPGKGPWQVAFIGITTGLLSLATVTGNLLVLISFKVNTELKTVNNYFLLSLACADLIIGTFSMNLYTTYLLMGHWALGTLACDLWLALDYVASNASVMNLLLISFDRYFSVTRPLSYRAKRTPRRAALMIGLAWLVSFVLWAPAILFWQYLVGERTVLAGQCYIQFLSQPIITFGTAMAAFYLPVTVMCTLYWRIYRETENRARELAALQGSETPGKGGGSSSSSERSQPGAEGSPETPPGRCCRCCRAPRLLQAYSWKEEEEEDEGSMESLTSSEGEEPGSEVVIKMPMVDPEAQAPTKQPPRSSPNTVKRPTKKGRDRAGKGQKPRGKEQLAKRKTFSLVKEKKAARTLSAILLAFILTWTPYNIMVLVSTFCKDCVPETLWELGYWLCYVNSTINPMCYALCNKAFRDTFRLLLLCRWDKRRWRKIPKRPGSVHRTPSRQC
# Test: CHRM1 blockers of acetylcholine calcium response – CHO-K1 cells, Fluo-8 calcium fluorescence, 1536-well, primary screen (AID 588852);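 note: peak over basal fluorescence ratio during 140 s after agonist addition; 0% = ACh EC80 plus DMSO and 100% = DMSO alone without agonist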
# Conditions: CHO-K1 hM1, Fluo-8 calcium fluorescence, ACh EC80 antagonist; at 3 µM; hits give high values
row,SMILES,inhibition
1,COc1ccc(CCNC(=O)CCNS(=O)(=O)c2cc(Br)cnc2N)cc1OC,-19.1%
2,O=C(COc1ccccc1)Nc1nonc1NC(=O)COc1ccccc1,3.1%
3,CCCOc1ccc(F)cc1-c1cc(C(=O)Nc2ccc(F)c(Cl)c2)[nH]n1,58.9% (active)
4,CSCCC(NC(=O)c1ccccc1)C(=O)N1CCCCCCC1 (stereo not given),-10.3%
5,CCN(CC)CCN(C(=O)c1cc(Cl)sc1Cl)c1nc2cc3c(cc2s1)OCO3,83.7% (active)
6,CCc1nc2nc(C)c(NS(=O)(=O)c3ccc4c(c3)CCCC4)c(=O)n2[nH]1,12.2%
7,Cc1ccc(O)c(NC(=S)NC(=O)COc2ccc(Br)cc2)c1,34.7% (active)
8,COc1cc(NC(=O)COc2ccccc2Cl)ccc1NC(=O)C(C)C,6.01%
9,COc1ccc(CCNC2=C(Cl)C(=O)N(Cc3ccccc3)C2=O)cc1OC,13.4%
10,CC(=O)Nc1cc(-c2ccccc2F)cn2c(-c3cccc(C(F)(F)F)c3)cnc12,-3.02%
11,c1ccc(-c2ccccc2OCCN2CCCCC2)cc1,33.7% (active)
12,CCOc1cc(/C=N/NC(=O)c2ccc(CSc3nncn3C)cc2)ccc1OCC(=O)N1CCOCC1,-1.07%
13,COc1ccc(Cc2nc3ccc(C(=O)N4CCC(N(C)C)C4)cc3o2)cc1 (stereo not given),3.18%
14,CCCC(O)(c1ccc(OC)cc1)C(CN(C)C)c1ccccc1 (stereo not given),-7.01%
15,O=C(Cc1ncc(C(F)(F)F)cc1Cl)Nc1cccc(Br)c1,0.3%
16,Cc1nc2c(OCc3ccc(Cl)cc3Cl)cccn2c1N(C)CC1CC1,43.8% (active)
17,Cc1ccc(N(Cc2cc(=O)[nH]c3ccccc23)C(=O)CCl)cc1,41.3% (active)
18,CN(C)Cc1ccccc1C1(O)c2ccccc2CSc2ccccc21 (stereo not given),20.6%
19,CN(Cc1cnccn1)C(=O)c1cc(COc2cccc(C(F)(F)F)c2)on1,-11.2%
20,COc1cccc(NC(=O)C2c3cc(OC)c(OC)cc3C(=O)N(C)C2c2cccnc2)c1 (stereo not given),-10.6%
21,CCOc1ccc(CCNC(=O)COC(=O)C2CCN(c3ccc(C(F)(F)F)cn3)CC2)cc1OCC,38.9% (active)
22,CCCCN1C(N)=NC[C@@H]1Cc1ccccc1,-1.32%

row,SMILES,inhibition
1,COc1ccccc1CNS(=O)(=O)c1cc(C(=O)NCc2ccccn2)c(Cl)cc1Cl,5.67%
2,CC(C)C[C@H]1CN([C@@H](Cc2ccccc2)CN2CCC[C@@H]2CN2C(=O)C(=O)NC[C@@H]2Cc2ccc(O)cc2)C(=O)C(=O)N1CCc1ccccc1,6.28%
3,Cc1ccc(N(Cc2cc3ccccc3[nH]c2=O)C(=O)c2cccs2)cc1,-3.76%
4,COc1ccc(C(=O)OCC(=O)c2ccc(C)c(S(=O)(=O)N3CCOCC3)c2)cc1OC,42% (active)
5,CCOC(=O)N(Cc1ccccc1)C1CC1,-16%
6,CC(C)C[C@H]1CNC(=S)N1C[C@H]1CCCN1C[C@H](Cc1ccc(O)cc1)N1C[C@H](Cc2ccc(O)cc2)N(CC2CCCCC2)C1=S,1.57%
7,Nc1ncnc2c1ncn2[C@@H]1O[C@H](C(=O)NS(=O)(=O)c2c(Cl)nc3sccn23)[C@@H](O)[C@H]1O,-32.1%
8,CC(C)N(Cc1ccccc1)C(=O)COC(=O)c1ccccc1SCC(=O)N1CCCC1,32.7% (active)
9,COc1ccccc1CC1(C)C(=O)Nc2ccc(OC(F)(F)F)cc21 (stereo not given),-12.6%
10,CSc1ncccc1C(=O)N1CCCC(Nc2ccc(F)c(F)c2)C1 (stereo not given),-21.9%
11,COc1ccc(C(CNC(=O)c2cccc(S(=O)(=O)Nc3ccc(Br)cc3)c2)N(C)C)cc1 (stereo not given),-2.85%
12,C=CCC1(CC=C)CCCN1C(=O)c1cc(COc2ccc(-n3cncn3)cc2)on1,38.7% (active)
13,Cn1nc(C(F)(F)F)c(C(=O)Nc2cccc(C(F)(F)F)c2)c1SCc1ccc(Cl)cc1,45.3% (active)
14,Cc1nc(NC(=O)CCC(=O)O)sc1C(=O)N(C)C,2.74%
15,COc1ccccc1CC(=O)Nc1ccc(S(=O)(=O)N2CCCC2)cc1,-9.64%
16,O=C(NC(Cc1ccccc1)C(=O)N1CCCC1C(=O)O)c1ccccc1 (stereo not drawn) (Bz-Phe-Pro-OH; configuration not given here),-9.18%
17,CCCC(CNC(=O)COC(=O)C1=NNC(=O)CC1)c1ccc(Cl)cc1Cl (stereo not given),-6.04%
18,CCOC(=O)c1ccccc1NS(=O)(=O)c1c(C)nc2sccn2c1=O,6.39%
19,CC1=C(C(=O)N2CCOCC2)CC(CC(=O)NCCCN(C)C)C(=O)N1Cc1ccc(C(C)(C)C)cc1 (stereo not given),-15.7%
20,COC(=O)c1ccc(NC(=O)CSc2nnc(-c3ccncc3)n2C)cc1,-9.95%
21,COc1cccc(OCc2cc(C(=O)N3CCN(C(=O)c4ccco4)CC3)no2)c1,-3.65%
22,COc1ccc(NC(=O)CN(C)C(=O)c2cccc(S(=O)(=O)N3CCN(c4ccccc4)CC3)c2)cc1,57.7% (active)

row,SMILES,inhibition
1,O=C(Nc1ccc(S(=O)(=O)N2CCCCC2)cc1)C1CCN(C(=O)c2ccc(F)cc2)CC1,9.2%
2,COc1ccc(C[C@H]2CN3C(=NC[C@H]3C)N2CCNC(=O)CCC2CCCCC2)cc1,38.6% (active)
3,Cc1cccc(C)c1-n1nnnc1C(CCc1ccccc1)N1CCN(C/C=C/c2ccccc2)CC1 (stereo not given),-27.1%
4,CCOC(=O)/C(N=Nc1cc(C(=O)O)cc(C(=O)O)c1)=C(\O)CCl,-12%
5,Cc1ccc(C(=O)NCC(c2cccs2)N(C)C)cc1S(=O)(=O)N1CCOCC1 (stereo not given),50.7% (active)
6,Cc1occc(=O)c1OCc1ccc(F)cc1,-6.78%
7,Nc1nc2c(ncn2[C@@H]2O[C@H](CNCc3ccc(OCCCN4CCOCC4)cc3)[C@@H](O)[C@H]2O)c(=O)[nH]1,-12.3%
8,COc1cccc(CNn2cn[nH]c2=S)c1OCc1ccccc1,-12.7%
9,COc1ccc(C(O)(C2CCCCC2)C(CN2CCCC2)c2ccccc2)cc1 (stereo not given),10.3%
10,COc1ccc(/C=N/NC(=O)C(C)N(c2ccc(OC)cc2)S(C)(=O)=O)cc1 (stereo not given),3.35%
11,CCOC(=O)[C@H]1[C@H]2COc3ccccc3[C@@H]2N2C(=O)CN(Cc3ccccc3)C(=O)[C@@]12C,7.51%
12,CC(C)C1Nc2c(C(=O)O)cccc2C(Nc2ccccc2C(=O)O)C1(C)C (stereo not given),2.52%
13,CC(C)Oc1cc(F)ccc1-c1cc(C(=O)Nc2cccc(Cl)c2)[nH]n1,24.4%
14,CN1OC[C@@H]2CN(S(=O)(=O)c3cccc4ccccc34)[C@H](c3ccc(N4CCCCC4)cc3)C[C@@H]21,5.74%
15,COc1ccccc1NC(=S)NC(=O)C(C)C,-7.13%
16,CC(=O)Nc1cccc(-c2ccnc3c2CC(C)(C(=O)NCc2ccccc2)O3)c1 (stereo not given),-11.3%
17,COc1ccccc1C(=O)NN1C(=O)C2C3C=CC(O3)C2C1=O (stereo not given),1.11%
18,CCc1cc2c(SCC(=O)Nc3ncc(Cl)c(C)c3Cl)ncnc2s1,3.21%
19,O=C(COc1ccc(Cl)cc1)Nc1ccccc1CO,3.31%
20,CCN(CC)S(=O)(=O)c1ccc(N(C)Cc2cccc(OC)c2OC)nc1,7.81%
21,CCCc1nc2ccccc2c(C(=O)OCc2nnc(-c3cc(OC)c(OC)c(OC)c3)o2)c1CC,24.3% (active)
22,Cc1ccccc1N1CCN(CCCOc2ccc3c(C)cc(=O)oc3c2)CC1,39.5% (active)

row,SMILES,inhibition
1,NC(=O)C1(N2CCCC2)CCN(Cc2ccccc2)CC1,2.73%
2,CSc1nsc(SC)c1NC(=O)OC1CCCCC1,-9.68%
3,CCN1CCN(c2c(Cl)cccc2NC(=O)c2ccc(Br)o2)CC1,33% (active)
4,CC(C)(C)S(=O)N1Cc2cc(C(=O)NCCCN3CCOCC3)nc(-c3cccc(-c4cc5ccccc5o4)c3)c2[C@H]1CCO (stereo not given in full),-16.2%
5,Cc1nc2cc(NC(=O)Nc3cccc(F)c3)ccc2n1C,-17.2%
6,Cc1ccc(C(=O)Nc2ncccc2C)cc1S(=O)(=O)N1CCOCC1,-9.39%
7,OC[C@@H]1CN(Cc2cccs2)C[C@H](n2cnc3c(NC4CCCC4)ncnc32)O1,-11.8%
8,Cc1cc(Br)cn2c(Cc3ccsc3)c(-c3ccc(C#N)cc3)nc12,-2.47%
9,CC1=C(C(=O)N(C(C)C)C(C)C)CC(CC(=O)NCC2CCCCC2)C(=O)N1Cc1ccccc1 (stereo not given),-28.2%
10,O=C(N=C1SC2CS(=O)(=O)CC2N1c1ccccc1)c1ccccc1 (stereo not given),-9.89%
11,COc1cc(OC)cc(C(=O)NNC(=O)CNC(=O)c2ccc(Br)o2)c1,15.6%
12,O=C(NCc1cccnc1)c1nc(-c2cccs2)no1,-2.8%
13,CC(C)(C)C(=O)NC1CC2CCCC(C1)N2C(=O)Nc1ccccc1F (stereo not given),-7.35%
14,Cc1ccc2nc(-c3ccco3)c(Cc3cccc(Cl)c3)n2c1,-5.65%
15,CN(C)C(=O)c1cccc(-c2cnc3c(NC=O)cc(-c4ccc(F)cc4)cn23)c1,-4.58%
16,Fc1ccc(-n2c(Cc3ccccc3)nnc2SCc2nc(-c3ccc(Cl)cc3)no2)cc1,-1.38%
17,CCCCN1C(=O)/C(=C/C=C2/C=Cc3ccccc3N2CC)SC1=S,-7.59%
18,COc1ccc(CNS(=O)(=O)c2ccc(NC(=O)N3CCCCC3)cc2)cc1,33.3% (active)
19,O=C1c2ccccc2C(c2nc3ccccc3[nH]2)N1c1ccccc1 (stereo not given),-32.7%
